# Among all 2,000 compounds or so, about 110 (5.5%) showed an effect of 50% or more. Shown is part of a subset that was picked to be rich in strong results.
# Biological target: Genome polyprotein (dengue virus type 2) (UniProt P29990)
# [1] = Thailand/16681/1984, Concentration 25.0 uM, Number of replicates 1.0
smiles,measurement,setting,value
CCn1ccnc(N2CC[C@@H](CO)C2)c1=O,inhibition,"Thailand/16681/1984, Concentration 49.5 uM, Number of replicates 2.0, Standard deviation 0.40547257598729775 %",8.04%
same,inhibition,"Thailand/16681/1984, Concentration 99.01 uM, Number of replicates 2.0, Standard deviation 0.38043701079703857 %",15.5%
same,inhibition,"Thailand/16681/1984, Concentration 198.0 uM, Number of replicates 2.0, Standard deviation 0.16218916526483432 %",28.5%
O=c1c(N2CC[C@H](CO)C2)nccn1C1CC1,inhibition,"Thailand/16681/1984, Concentration 49.5 uM, Number of replicates 2.0, Standard deviation 2.4482264734756005 %",8.46%
same,inhibition,"Thailand/16681/1984, Concentration 99.01 uM, Number of replicates 2.0, Standard deviation 2.8900822321462307 %",18%
same,inhibition,"Thailand/16681/1984, Concentration 198.0 uM, Number of replicates 2.0, Standard deviation 2.1394185374850085 %",33.2%
C[C@H](NC(=O)C1CCN(c2ccc(C=O)cc2)CC1)C12CC3CC(CC(C3)C1)C2,inhibition,[1],15%
CN(C(=O)C1CCN(c2ccc(C=O)cc2)CC1)[C@H]1CCN(Cc2ccccc2)C1,inhibition,[1],13.8%
Cc1nnc([C@H](C)n2cc(C3CCNCC3)c(C)n2)o1,inhibition,"Thailand/16681/1984, Concentration 49.5 uM, Number of replicates 2.0, Standard deviation 23.401160981224884 %",6.09%
same,inhibition,"Thailand/16681/1984, Concentration 99.01 uM, Number of replicates 2.0, Standard deviation 17.471832455878243 %",11.7%
same,inhibition,"Thailand/16681/1984, Concentration 198.0 uM, Number of replicates 2.0, Standard deviation 4.4669335919131345 %",-3.53%
Cc1cc(CO)c2cccc(CC(=O)NC[C@H](C)O)c2n1,inhibition,"Thailand/16681/1984, Concentration 99.9 uM, Number of replicates 2.0, Standard deviation 0.37872079112567497 %",-9.3%
Cc1cc(CO)c2cccc(Cc3ccccc3C(=O)Nc3ccc(C(=O)O)o3)c2n1,inhibition,"Thailand/16681/1984, Concentration 49.95 uM, Number of replicates 2.0, Standard deviation 1.5990008562851066 %",16.8%
same,inhibition,"Thailand/16681/1984, Concentration 99.9 uM, Number of replicates 2.0, Standard deviation 2.1056511568076566 %",34.4%
Cc1cc(CO)c2cccc(CC(=O)Nc3ccc(C(=O)O)o3)c2n1,inhibition,"Thailand/16681/1984, Concentration 49.95 uM, Number of replicates 2.0, Standard deviation 0.6719381020899052 %",88.9%
same,inhibition,"Thailand/16681/1984, Concentration 99.9 uM, Number of replicates 2.0, Standard deviation 0.0646782165500299 %",94%
Cc1cc(CO)c2cccc(Cc3cccc(C(=O)N[C@@H](C)C(N)=O)c3)c2n1,inhibition,"Thailand/16681/1984, Concentration 49.95 uM, Number of replicates 2.0, Standard deviation 0.7962665847500093 %",6.57%
same,inhibition,"Thailand/16681/1984, Concentration 99.9 uM, Number of replicates 2.0, Standard deviation 0.21200201975767785 %",24.1%
Cc1cc(CO)c2cccc(Nc3ccc(C(=O)O)o3)c2n1,inhibition,"Thailand/16681/1984, Concentration 49.95 uM, Number of replicates 2.0, Standard deviation 2.0261345521834873 %",10.8%
same,inhibition,"Thailand/16681/1984, Concentration 99.9 uM, Number of replicates 2.0, Standard deviation 1.7612979174821286 %",14%
Cc1cc(CO)c2cccc(Cc3cccc(C(=O)Nc4ccc(C(=O)O)o4)c3)c2n1,inhibition,"Thailand/16681/1984, Concentration 49.95 uM, Number of replicates 2.0, Standard deviation 0.4498774840540114 %",35.3%
same,inhibition,"Thailand/16681/1984, Concentration 99.9 uM, Number of replicates 2.0, Standard deviation 0.6611646932609445 %",80.5%
O=Cc1ccc(N2CCC(C(=O)Nc3ccccc3Oc3ccccc3)CC2)cc1,inhibition,[1],14.2%
c1ccc2c([C@H]3CCN(Cc4ccon4)C3)c[nH]c2c1,inhibition,"Thailand/16681/1984, Concentration 49.5 uM, Number of replicates 2.0, Standard deviation 1.9476178393933903 %",-2.85%
same,inhibition,"Thailand/16681/1984, Concentration 99.01 uM, Number of replicates 2.0, Standard deviation 2.5164078728535832 %",-2.25%
same,inhibition,"Thailand/16681/1984, Concentration 198.0 uM, Number of replicates 2.0, Standard deviation 2.4110409873352823 %",-1.68%
O=Cc1ccc(N2CCC(C(=O)N3CCN(CCOc4ccccc4)CC3)CC2)cc1,inhibition,[1],11.7%
CC(C)Nc1nc2ccc(C(=O)NCc3cnn(C)c3)cc2[nH]1,inhibition,"Thailand/16681/1984, Concentration 49.5 uM, Number of replicates 2.0, Standard deviation 2.4534347281334856 %",-3.32%
same,inhibition,"Thailand/16681/1984, Concentration 99.01 uM, Number of replicates 2.0, Standard deviation 2.252490861313308 %",-2.73%
same,inhibition,"Thailand/16681/1984, Concentration 198.0 uM, Number of replicates 2.0, Standard deviation 1.9859869815785558 %",-2.52%
N#Cc1ccc(C[C@H](NC(=O)c2ccccc2)C(=O)NCCCCNC(=N)N)cc1,inhibition,"Thailand/16681/1984, Concentration 49.5 uM, Number of replicates 2.0, Standard deviation 0.6326801671633419 %",-5.12%
same,inhibition,"Thailand/16681/1984, Concentration 99.01 uM, Number of replicates 2.0, Standard deviation 1.2914777248245206 %",-4.14%
same,inhibition,"Thailand/16681/1984, Concentration 198.0 uM, Number of replicates 2.0, Standard deviation 0.45252363179091937 %",-1.98%
N=C(N)NCCC[C@H](NC(=O)[C@H](Cc1ccc(CN)cc1)NC(=O)c1ccccc1)B(O)O,inhibition,"Thailand/16681/1984, Concentration 25.0 uM, Number of replicates 3.0, Standard deviation 0.03506963405710981 %",99.2%
same,inhibition,"Thailand/16681/1984, Concentration 49.5 uM, Number of replicates 2.0, Standard deviation 0.000841588271065532 %",99.2%
same,inhibition,"Thailand/16681/1984, Concentration 49.5 uM, Number of replicates 2.0, Standard deviation 0.023586050776272474 %",99.1%
same,inhibition,"Thailand/16681/1984, Concentration 49.5 uM, Number of replicates 2.0, Standard deviation 0.03248746518177329 %",99.4%
same,inhibition,"Thailand/16681/1984, Concentration 49.5 uM, Number of replicates 2.0, Standard deviation 0.05596562002585788 %",99.3%
same,inhibition,"Thailand/16681/1984, Concentration 49.5 uM, Number of replicates 2.0, Standard deviation 0.06712205941408557 %",99.5%
same,inhibition,"Thailand/16681/1984, Concentration 49.5 uM, Number of replicates 2.0, Standard deviation 0.09040060678362256 %",99.2%
same,inhibition,"Thailand/16681/1984, Concentration 49.5 uM, Number of replicates 2.0, Standard deviation 0.09520737056259301 %",99.3%
same,inhibition,"Thailand/16681/1984, Concentration 49.95 uM, Number of replicates 2.0, Standard deviation 0.47465039008435067 %",97.5%
same,inhibition,"Thailand/16681/1984, Concentration 99.01 uM, Number of replicates 2.0, Standard deviation 0.0013325147625204256 %",99.6%
same,inhibition,"Thailand/16681/1984, Concentration 99.01 uM, Number of replicates 2.0, Standard deviation 0.024875407165917744 %",99.7%
same,inhibition,"Thailand/16681/1984, Concentration 99.01 uM, Number of replicates 2.0, Standard deviation 0.05930499912707304 %",99.8%
same,inhibition,"Thailand/16681/1984, Concentration 99.01 uM, Number of replicates 2.0, Standard deviation 0.0639876825840274 %",99.6%
same,inhibition,"Thailand/16681/1984, Concentration 99.01 uM, Number of replicates 2.0, Standard deviation 0.06968458780354793 %",99.8%
same,inhibition,"Thailand/16681/1984, Concentration 99.01 uM, Number of replicates 2.0, Standard deviation 0.07464240588758142 %",99.5%
same,inhibition,"Thailand/16681/1984, Concentration 99.01 uM, Number of replicates 2.0, Standard deviation 0.12292583554166162 %",99.6%
same,inhibition,"Thailand/16681/1984, Concentration 99.9 uM, Number of replicates 2.0, Standard deviation 0.4080138623651106 %",98.7%
same,inhibition,"Thailand/16681/1984, Concentration 198.0 uM, Number of replicates 2.0, Standard deviation 0.0010358009490037316 %",99.7%
same,inhibition,"Thailand/16681/1984, Concentration 198.0 uM, Number of replicates 2.0, Standard deviation 0.007655216388730705 %",99.8%
same,inhibition,"Thailand/16681/1984, Concentration 198.0 uM, Number of replicates 2.0, Standard deviation 0.011571838727151066 %",99.8%
same,inhibition,"Thailand/16681/1984, Concentration 198.0 uM, Number of replicates 2.0, Standard deviation 0.02492935513201169 %",99.9%
same,inhibition,"Thailand/16681/1984, Concentration 198.0 uM, Number of replicates 2.0, Standard deviation 0.05517797972088629 %",99.9%
same,inhibition,"Thailand/16681/1984, Concentration 198.0 uM, Number of replicates 2.0, Standard deviation 0.06791509451566656 %",99.8%
same,inhibition,"Thailand/16681/1984, Concentration 198.0 uM, Number of replicates 2.0, Standard deviation 0.07632018763310308 %",99.6%
NCc1ccc(C[C@H](NC(=O)c2ccccc2)C(=O)Nc2cccc(C(N)=O)c2)cc1,inhibition,"Thailand/16681/1984, Concentration 49.5 uM, Number of replicates 2.0, Standard deviation 0.2094720287352659 %",-3.21%
same,inhibition,"Thailand/16681/1984, Concentration 99.01 uM, Number of replicates 2.0, Standard deviation 1.2712236353041253 %",-1.98%
same,inhibition,"Thailand/16681/1984, Concentration 198.0 uM, Number of replicates 2.0, Standard deviation 0.9103772804850719 %",-0.193%
O=Cc1ccc(N2CCC(C(=O)N3CCN(c4ccnc5cc(Cl)ccc45)CC3)CC2)cc1,inhibition,[1],1.86%
CC(C)CC(=O)N1CCC(NC(=O)C2CCN(c3ccc(C=O)cc3)CC2)CC1,inhibition,[1],14.2%

# From ChEMBL document CHEMBL5606460, “ASAP - DENV-2 NS2B-NS3 protease fluorescence single point” (2024)
